# From PubChem BioAssay (NCATS)
# “And” between values parts separate entries of the source, which are not always exact repeats. Identical values can stand only once. Values without a mark were called inactive. Results filed as inconclusive are left out. A call without a number means that no potency is given here. The source made the active and inactive calls. Unless noted, the call rests on the fitted dose curve; in most records, active means well fitted curve in the direction sought with a large enough effect; inconclusive means small, poorly fitted or top-dose-only effect, or another doubt; inactive means no such curve, though single readings can be large; an effect the other way counts as inactive or inconclusive. Where a SMILES comes first, the peptide text is derived from it. Bridges are numbered along the chain shown (N, C = ends). [ ]: non-standard residue; d: D form. The star is where a group is joined. ξ: configuration not given here. d(aThr) = C[C@@H](O)[C@@H](N)C(=O)O; ξThr(3R) = C[C@@H](O)C(N)C(=O)O; X3 = CC[C@@H](C)CCCCC(=O)*; dDab = NCC[C@@H](N)C(=O)O
# What was measured:
# [1] = qHTS assay to identify small molecule inhibitors of chordoma cells - UCH-1 (AID 1259355); further: nearly all actives have a fitted effect of over 55% in size; further: potency means the concentration at half of the fitted maximal effect; series mostly up to about 46 µM
# Outline: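 Screening used approved and investigational drugs in 15-point titration against 800 seeded cells per well. A fixed combination of auranofin with camptothecin, doxorubicin, rubitecan and topotecan followed compound addition, and growth was scored by CellTiter-Glo after 48hr.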
# [2] = qHTS assay to identify small molecule inhibitors of chordoma cells - UCH-2 (AID 1259356); further: potency means the concentration at half of the fitted maximal effect
# [3] = P-glycoprotein substrates identified in KB-8-5-11 adenocarcinoma cell line, qHTS therapeutic library screen (AID 1346987); details: outcome: dose series up to 44.5 µM unless noted; further: nearly all actives have a fitted effect of over 65% in size; further: potency means the concentration at half of the fitted maximal effect
# Outline: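 Luminescence from CellTiter-Glo, read 5 min after addition, quantified survival of KB-8-5-11 (P-gp-overexpressing) cells exposed to compounds for 72 h. AC50 was derived from concentration-response curves.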
# [4] = qHTS Assay for Identifying Gametocytocidal Compounds (AID 743244);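 further: actives lower the fluorescent signal which means gametocytes are killed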; details: P. falciparum 3D7 stage III-V gametocytes, alamarBlue, 72 h; max response: active compounds read low
# Outline: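 Stage III-V P. falciparum 3D7 gametocytes, 20,000 per well, were exposed to compounds for 72 h at 37C, 5% CO2. AlamarBlue was then added for 24 h and viability was read as fluorescence at Ex 525/Em 598 nm.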
# [5] = molecular target: T1, Hexokinase-4 (Homo sapiens) + Glucokinase regulatory protein (Homo sapiens) (UniProt P35557+Q14397); experiment: qHTS assay for inhibitors of recombinant human GCK-GKRP interaction: Diaphorase-coupled assay (AID 743205)
# Outline: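 25 mM Hepes pH 7.6, 5 mM glucose, 0.4 mM ATP, 4 U/ml G6PDH; 10 nM each GST-GCK/FLAG-GKRP. Kinetic fluorescence read, 1/min × 30 min. Normalized: DMSO ± enzyme = max/min.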
# [6] = molecular target: T1, Hexokinase-4 (Homo sapiens) + Glucokinase regulatory protein (Homo sapiens); experiment: qHTS assay for inhibitors of recombinant human GCK-GKRP interaction: ADP-Glo assay (AID 743206)
# Outline: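 Pin-transferred compounds meet a 15 nM GST-GCK/15 nM FLAG-GKRP/2 uM S6P mix (dispense concentrations). ATP is then added to 0.4 mM final with 5 mM glucose, and the reaction runs 60 min at room temperature. ADP is quantified luminescently.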
# [7] = molecular target: T1, Hexokinase-4 (Homo sapiens) + Glucokinase regulatory protein (Homo sapiens); experiment: qHTS assay for inhibitors of recombinant human GCK-GKRP interaction: HTRF assay (AID 743207)
# Outline: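 5 nM GST-GCK + 5 nM FLAG-GKRP + 2 uM S6P, pH 7.1 buffer (25 mM Hepes, 2 mM MgCl2, 25 mM KCl, 1 mM DTT, Tween/BSA); pin-transferred cpd; anti-FLAG XL665/anti-GST K; 60 min RT; HTRF.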
# [8] = qHTS assay for cell viability of the p53RE-bla HCT-116 cell line (AID 743292); further: nearly all actives have a fitted effect of over 55% in size
# Outline: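 ATP-based luminescence, 16 h compound exposure at 37 C, p53RE-bla HCT-116 cells at 4,000/well.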
# [9] = molecular target: Atrial natriuretic peptide receptor 1 (Homo sapiens) (UniProt P16066); experiment: Natriuretic polypeptide receptor (hNpr1) antagonism - Pilot screen (AID 1347049; calls by dose curve;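 further: HEK293 cells with hNpr1 and GloSensor cGMP luciferase stimulated by 0.1 nM hNppA; agonist-evoked cGMP luminescence read 20 min after hNppA addition; series mostly up to about 58 µM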)
# Procedure: In order to identify small molecular compounds that inhibit the hNpr1 receptor we developed a high-throughput assay to measure inhibition of the guanylate cyclase activity of the receptor. cGMP production was measured using a circular permutated Firefly luciferase (FLuc) enzyme functionally linked to the cGMP binding domain of human phosphodiesterase 5 (GloSensor technology pGS-40F, (Fan, F. et al. 2008). The cGMP-sensor was expressed in human embryonic kidney 293 (HEK-293) cells and FLuc activity was measured after stimulation with hNrp agonist peptide. hNrp agonists activates the receptor's associated guanylyl cyclase (GC) domain producing cGMP which then binds to the GloSensor resulting in FLuc activation, the enzymatic activity of which can be measured as bioluminescence with addition of luciferin substrate.
# F. Fan, B. F. Binkowski, B. L. Butler, P. F. Stecha, M. K. Lewis, K. V. Wood, Novel genetically encoded biosensors using firefly luciferase. ACS Chem Biol 3, 346-351 (2008).
# This assay was initially piloted by testing with a small diversity library of compounds with known pharmacological activity. […]
# 7. […] GloSensor baseline pre-read luminescence measured using CCD-based camera (Viewlux). […]
# 10. […] GloSensor post-hNppA luminescence measured using CCD-based camera (Viewlux). […]
# 1. […] Cells counted with Invitrogen Countess (30,000,000 - 50,000,000 cells/flask). […]
# [10] = NS1 protein of Zika virus - qHTS assay to identify small molecule inhibitors in human HEK 293 cells (AID 1347053); further: series mostly up to about 46 µM; nearly all actives have a fitted effect of over 55% in size
# Outline: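 Read-out is a two-antibody TR-FRET for ZIKV NS1, normalized between uninfected cells and infected cells. Compound added 1 h before MR766 infection at MOI 0.5; human HEK 293 cells incubated 24 h, 37 C.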
# T1 sequence (P35557 whole entry, looked up): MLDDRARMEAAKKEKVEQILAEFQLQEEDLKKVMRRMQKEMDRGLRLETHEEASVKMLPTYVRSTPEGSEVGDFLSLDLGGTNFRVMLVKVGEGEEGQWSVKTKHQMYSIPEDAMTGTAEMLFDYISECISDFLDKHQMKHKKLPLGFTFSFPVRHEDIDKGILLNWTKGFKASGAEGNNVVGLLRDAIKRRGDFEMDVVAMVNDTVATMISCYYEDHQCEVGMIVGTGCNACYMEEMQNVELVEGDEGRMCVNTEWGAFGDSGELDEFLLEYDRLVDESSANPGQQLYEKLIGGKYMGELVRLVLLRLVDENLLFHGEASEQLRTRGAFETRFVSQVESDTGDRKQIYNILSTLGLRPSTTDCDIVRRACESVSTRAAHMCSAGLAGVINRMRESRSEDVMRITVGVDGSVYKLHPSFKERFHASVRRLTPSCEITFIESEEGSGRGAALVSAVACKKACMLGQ
# T1 sequence (Q14397 whole entry, looked up): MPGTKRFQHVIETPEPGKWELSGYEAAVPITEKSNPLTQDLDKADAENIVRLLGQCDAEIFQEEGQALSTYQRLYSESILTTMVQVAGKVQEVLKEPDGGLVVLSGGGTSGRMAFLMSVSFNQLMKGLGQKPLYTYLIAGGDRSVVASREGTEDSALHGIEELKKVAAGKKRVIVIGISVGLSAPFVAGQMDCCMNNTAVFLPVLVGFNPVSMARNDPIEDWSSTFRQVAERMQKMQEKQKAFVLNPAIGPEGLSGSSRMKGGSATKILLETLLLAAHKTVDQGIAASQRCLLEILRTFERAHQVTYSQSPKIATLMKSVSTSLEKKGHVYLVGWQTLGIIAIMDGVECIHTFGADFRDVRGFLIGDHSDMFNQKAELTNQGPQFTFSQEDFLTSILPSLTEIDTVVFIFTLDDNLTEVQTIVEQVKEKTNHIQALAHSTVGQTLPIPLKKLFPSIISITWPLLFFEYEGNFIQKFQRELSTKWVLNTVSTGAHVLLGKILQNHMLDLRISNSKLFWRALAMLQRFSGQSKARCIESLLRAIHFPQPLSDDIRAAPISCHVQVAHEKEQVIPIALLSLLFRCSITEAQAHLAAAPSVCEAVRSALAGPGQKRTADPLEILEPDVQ
# Sequence of Atrial natriuretic peptide receptor 1 (Homo sapiens) (P16066 whole entry, looked up, the tested form may be a part): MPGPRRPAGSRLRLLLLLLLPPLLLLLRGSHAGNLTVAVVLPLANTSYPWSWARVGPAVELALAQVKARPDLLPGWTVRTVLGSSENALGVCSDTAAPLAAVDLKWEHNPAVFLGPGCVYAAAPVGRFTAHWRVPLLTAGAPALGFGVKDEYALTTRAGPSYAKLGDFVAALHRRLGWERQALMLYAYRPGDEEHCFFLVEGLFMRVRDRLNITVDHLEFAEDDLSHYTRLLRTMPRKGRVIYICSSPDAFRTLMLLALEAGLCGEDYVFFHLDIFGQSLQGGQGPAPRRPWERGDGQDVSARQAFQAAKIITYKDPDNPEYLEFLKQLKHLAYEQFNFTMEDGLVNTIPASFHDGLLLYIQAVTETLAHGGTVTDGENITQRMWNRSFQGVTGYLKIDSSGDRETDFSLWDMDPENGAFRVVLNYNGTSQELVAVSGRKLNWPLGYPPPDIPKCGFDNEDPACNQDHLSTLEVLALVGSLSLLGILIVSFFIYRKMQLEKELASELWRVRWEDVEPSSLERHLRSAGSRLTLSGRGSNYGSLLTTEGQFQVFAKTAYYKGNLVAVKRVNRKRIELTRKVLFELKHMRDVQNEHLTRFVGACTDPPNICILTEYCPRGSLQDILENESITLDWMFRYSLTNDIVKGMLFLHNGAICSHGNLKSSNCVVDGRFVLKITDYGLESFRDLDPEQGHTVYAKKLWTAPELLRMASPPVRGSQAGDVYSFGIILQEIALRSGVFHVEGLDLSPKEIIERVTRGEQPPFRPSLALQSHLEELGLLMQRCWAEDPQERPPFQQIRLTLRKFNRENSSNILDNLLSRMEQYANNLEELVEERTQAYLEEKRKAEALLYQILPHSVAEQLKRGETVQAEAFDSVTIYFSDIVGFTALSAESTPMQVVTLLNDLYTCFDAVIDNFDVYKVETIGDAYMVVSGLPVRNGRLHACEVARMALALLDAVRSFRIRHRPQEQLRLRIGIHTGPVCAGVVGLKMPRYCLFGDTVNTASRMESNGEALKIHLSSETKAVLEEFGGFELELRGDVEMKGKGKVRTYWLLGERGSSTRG
compound,measurement,setting,value
CC(CN(C)C)CN1c2ccccc2Sc2ccc(C(F)(F)F)cc21 (centres undefined),Potency,[1],inactive
same,Potency,[2],inactive
CCC(C(=O)NC(N)=O)c1ccccc1 (centres undefined),Potency,[1],inactive
same,Potency,[2],inactive
same,Potency,[3],inactive
c1ccc2c(c1)Sc1ccccc1N2CCN1CCCC1,Potency,[1],inactive
same,Potency,[2],inactive
CC(C)NCC(O)COc1ccccc1-n1cccc1 (centres undefined),Potency,[1],inactive
same,Potency,[2],inactive
CC1=C(/C=C/C(C)=C/C=C/C(C)=C/C=C/C=C(C)/C=C/C=C(C)/C=C/C2=C(C)C[C@@H](O)CC2(C)C)C(C)(C)C[C@H](O)C1,Potency,[1],inactive
same,Potency,[2],inactive
NC(N)=NCC1COC2(CCCCC2)O1 (centres undefined),Potency,[1],inactive
same,Potency,[2],inactive
same,Potency,[3],inactive
CC(C)Cc1ccc([C@@H](C)C(=O)NS(C)(=O)=O)cc1,Potency,[1],inactive
same,Potency,[2],inactive
same,Potency,[3],inactive
CCOc1ccc(NC(=S)Nc2ccc(OCC)cc2)cc1,Potency,[1],inactive
same,Potency,[2],inactive
CN(C)C(=O)CCSC(SCCC(=O)O)c1cccc(/C=C/c2ccc3ccc(Cl)cc3n2)c1 (centres undefined),Potency,[1],inactive
same,Potency,[2],inactive
same,Potency,[3],inactive
CC(=O)c1ccc2c(c1)N(CCCN1CCN(CCO)CC1)c1ccccc1S2,Potency,[1],inactive
same,Potency,[2],inactive
O=C(O)COc1ccc(CCNS(=O)(=O)c2ccccc2)s1,Potency,[1],inactive
same,Potency,[2],inactive
same,Potency,[3],inactive
N#Cc1ccc2c(c1)N(CCCN1CCC(O)CC1)c1ccccc1S2,Potency,[1],inactive
same,Potency,[2],inactive
NC(=O)c1cc[n+](CC2=C(C(=O)O)N3C(=O)[C@@H](NC(=O)C(c4ccccc4)S(=O)(=O)[O-])[C@H]3SC2)cc1 (some centres undefined),Potency,[1],inactive
same,Potency,[2],inactive
same,Potency,[3],inactive
O=C(OC[C@H]1O[C@@H](OC(=O)c2cc(O)c(O)c(OC(=O)c3cc(O)c(O)c(O)c3)c2)[C@H](OC(=O)c2cc(O)c(O)c(OC(=O)c3cc(O)c(O)c(O)c3)c2)[C@@H](OC(=O)c2cc(O)c(O)c(OC(=O)c3cc(O)c(O)c(O)c3)c2)[C@@H]1OC(=O)c1cc(O)c(O)c(OC(=O)c2cc(O)c(O)c(O)c2)c1)c1cc(O)c(O)c(OC(=O)c2cc(O)c(O)c(O)c2)c1,Potency,[1],15.8 µM (active)
same,Potency,[2],16.4 µM (active)
same,Potency,[3],23.1 µM (active)
O=C(Nc1ccc(O)cc1)c1ccccc1O,Potency,[1],inactive
same,Potency,[2],inactive
same,Potency,[3],inactive
CC(=O)Nc1c(I)c(C(=O)O)c(I)c(N(C)C(C)=O)c1I,max response,[4],-0.708%
same,Potency,[1],inactive
same,Potency,[2],inactive
same,Potency,[3],inactive
CC12CCC(C1)C(C)(C)C2=O (centres undefined),Potency,[1],inactive
same,Potency,[2],inactive
same,Potency,[3],inactive
CNC(C)CCC=C(C)C (centres undefined),Potency,[1],inactive
same,Potency,[2],inactive
same,Potency,[3],inactive
O=[N+]([O-])O[C@@H]1CO[C@H]2[C@@H]1OC[C@@H]2O,Potency,[1],inactive
same,Potency,[2],inactive
same,Potency,[3],inactive
Oc1ccc(/C=C/c2cc(O)cc(O)c2)cc1,outcome,[5],inactive
same,outcome,[6],inactive
same,outcome,[7],inactive
same,max response,[4],-0.421% and 10.7%
same,outcome,[8],inactive
same,Potency,[1],inactive
same,Potency,[2],inactive
same,Potency,[3],inactive
same,outcome,[9],inactive
same,outcome,[10],inactive
CCN1C(=O)NC(c2ccccc2)C1=O (centres undefined),Potency,[1],inactive
same,Potency,[2],inactive
same,Potency,[3],inactive
CCCCCCCCCc1ccc(OCCOCCO)cc1,Potency,[1],inactive
same,Potency,[2],inactive
same,Potency,[3],4.61 µM (active)
COc1cc2c(cc1OC)[C@@H](c1ccccc1)CN(C)CC2,Potency,[1],inactive
same,Potency,[2],inactive
same,Potency,[3],inactive
C=C1CC[C@H](O)CC1=C/C=C1\CCC[C@]2(C)[C@@H]([C@H](C)/C=C/[C@H](C)C(C)C)CC[C@@H]12,Potency,[1],inactive
same,Potency,[2],inactive
same,Potency,[3],inactive
NCC[C@H](O)C(=O)N[C@@H]1C[C@H](N)[C@@H](O[C@H]2O[C@H](CN)[C@@H](O)[C@H](O)[C@H]2O)[C@H](O)[C@H]1O[C@H]1O[C@H](CO)[C@@H](O)[C@H](N)[C@H]1O,Potency,[1],inactive
same,Potency,[2],inactive
same,Potency,[3],inactive
CC[C@@H](C)CCCCC(=O)N[C@H](CCN)C(=O)N[C@@H](C(=O)N[C@H](CCN)C(=O)N[C@@H]1CCNC(=O)C([C@@H](C)O)NC(=O)[C@@H](CCN)NC(=O)[C@@H](CCN)NC(=O)[C@@H](CC(C)C)NC(=O)[C@@H](Cc2ccccc2)NC(=O)[C@@H](CCN)NC1=O)[C@@H](C)O (stereo partly drawn) (X3-[dDab][d(aThr)][dDab][dDab][dDab][dF][dL][dDab][dDab][ξThr(3R)]; lactam 4-C),Potency,[1],inactive
same,Potency,[2],inactive
same,Potency,[3],inactive
Cc1ccc(C(C)(C)c2ccc(C)cc2)cc1,max response,[4],17%
same,Potency,[1],inactive
same,Potency,[2],inactive
same,Potency,[3],inactive
O=C(OC1C[C@@H]2CC3C[C@H](C1)N2CC3=O)c1c[nH]c2ccccc12 (some centres undefined),Potency,[1],inactive
same,Potency,[2],inactive
same,Potency,[3],inactive
COc1ccc2cc([C@H](C)CO)ccc2c1,Potency,[1],inactive
same,Potency,[2],inactive
same,Potency,[3],inactive
